About 360 (15%) of roughly 2,400 compounds were called active.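 Rule for the calls: active = viability falls under 70% at one or more tested concentrations, taken as toxicity; inactive = viability stays over 70% at every dose.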 A selection follows. Where a call stands in place of a potency, no number is given. Potency and affinity values are given separately.
experiment: HeLa cell cytotoxicity, dose response, cytotoxicity control for MgcRacGAP inhibitor project (AID 624300); details: CellTiter-Glo luminescence, 24 h; series mostly up to 100 µM

| SMILES | outcome |
| --- | --- |
| CC(=O)C[C@H]1c2cc(F)ccc2S(=O)(=O)N1c1ccc(N(C)C)cc1 | inactive |
| COc1cc(OC)c(OC)cc1CN1CCN(Cc2ccc(SC)cc2)CC1 | inactive |
| CN1CC(=O)N(CC(=O)Nc2ccc(N(C)C)cc2)c2ccccc2C1=O | inactive |
| Cc1ccccc1-c1ccc(Nc2ccc(N3CCOCC3)cc2)nn1 | inactive |
| CC1CCCC(N2CCN(C(=O)c3ccc([N+](=O)[O-])cc3)CC2)C1 (stereo unspecified) | inactive |
| COCCCNc1nc(=S)[nH]c2cc(OC)c(OC)cc12 | inactive |
| OCCCCNc1cccc2ccccc12 | inactive |
| COCCNCc1nc2sc(C)c(-c3ccccc3)c2c(=O)[nH]1 | inactive |
| COc1ccc(N2CCN(CC(=O)Nc3cccc(S(=O)(=O)N4CCOCC4)c3)CC2)cc1 | inactive |
| CCOc1cc(/C=N/NC(=O)CSc2cccc3cccnc23)ccc1O | inactive |
| Cc1cc(-c2ccccc2)nc2c(Br)c(=O)[nH]n12 | inactive |
| COc1cc(/C=N/NS(=O)(=O)c2ccc(C)c([N+](=O)[O-])c2)ccc1O | inactive |
| O=C(O)c1ccccc1NS(=O)(=O)c1ccc(N/N=C/c2ccc(O)c(O)c2)c([N+](=O)[O-])c1 | inactive |
| C[C@]12CC[C@H]3C(=CCc4cc(O)ccc43)[C@@H]1CCC2=O | inactive |
| CN(C)c1ccc(/C=C2/NC(=O)NC2=O)cc1 | inactive |
| CC1CCC/C(=C\c2ccc(O)cc2)C1=O (stereo unspecified) | inactive |
| O=C1NC(=S)NC1=Cc1ccc(O)cc1 | inactive |
| CCOc1ccccc1NC(=O)C(NCC1(N2CCCCC2)CCCCC1)c1ccccc1 (stereo unspecified) | inactive |
| O=C(Nc1cc(Br)c(O)c(Br)c1)c1cccc(NC(=O)c2ccco2)c1 | inactive |
| O=C(NC(=S)Nc1cccc2c(O)cccc12)c1ccco1 | inactive |
| Brc1csc(C=Nc2ccc3c(c2)OCCOCCOCCOCCO3)c1 | inactive |
| CCN(CC)c1ccc(/C=N/NC(=O)OC)c(O)c1 | inactive |
| Cc1ccccc1C(=O)Nc1ccc(N2CCCC2)cc1 | inactive |
| COC(=O)c1ccc(NC(=S)Nc2ccc(O)cc2)cc1 | inactive |

| SMILES | outcome |
| --- | --- |
| COc1ccc(C(=O)/C=C/c2ccc(O)cc2)cc1 | inactive |
| COC(=O)c1ccc(CNC(=O)COC(=O)/C=C/c2ccc(O)c(OC)c2)cc1 | inactive |
| COCCCNC(=S)N1CCN(Cc2ccc3c(c2)OCO3)CC1 | inactive |
| O=C(CC(c1ccccc1)c1ccccc1)Nc1ccc(O)cc1 | inactive |
| CCOC(=O)C1CCCN(C2=NC(=O)/C(=C/c3ccc(O)c(OCC)c3)S2)C1 (stereo unspecified) | inactive |
| CCN(CC)S(=O)(=O)c1cccc(-c2n[nH]c(=S)n2/N=C/c2ccc(OC(F)F)cc2)c1 | inactive |
| Nc1ccc(N2CCCC2)c(S(=O)(=O)Nc2cccc(C(F)(F)F)c2)c1 | inactive |
| COc1ccc2c(c1)-c1nc(/N=C/c3c(O)ccc4ccccc34)sc1CC2 | inactive |
| O=C(CN1C(=O)c2ccccc2S1(=O)=O)c1ccc(O)c(O)c1 | inactive |
| C=CCn1c(SCC(=O)c2ccc(O)c(O)c2)nnc1-c1cccc(Cl)c1 | inactive |
| CC1Cc2ccccc2N1C(=O)CNCCCN(C)C (stereo unspecified) | inactive |
| CN(C)C(=S)N=c1ssc(=S)n1Cc1ccccc1 | inactive |
| COc1ccc(NC2CCCN(C(=O)c3csc(C)n3)C2)cc1 (stereo unspecified) | inactive |
| C#CCOCCOCCOCCNc1nc(N2CCN(C(=O)[C@H](CCCCN)n3cc(CN)nn3)CC2)nc(N2CCN(C(=O)[C@H](CCCCN)n3cc(CN)nn3)CC2)n1 | inactive |
| C#CCOCCOCCOCCNc1nc(N2CCN(C(=O)[C@H](CCCCN)n3cc(CN)nn3)CC2)nc(N2CCN(C(=O)[C@H](CCC(=O)O)n3cc([C@@H](N)CCCCN)nn3)CC2)n1 | inactive |
| Cc1ccc(CCNc2ccc3ccccc3c2)cn1 | inactive |
| COc1cc(/C=C/CN2CCN(CCC(C)C)C(CCO)C2)ccc1O (stereo unspecified) | inactive |
| Nc1ccccc1Sc1ccc(C(=O)c2ccccc2C(=O)O)cc1[N+](=O)[O-] | inactive |
| COc1ccc(NC2CCCN(C(=O)CCc3cn[nH]c3)C2)cc1 (stereo unspecified) | inactive |
| COc1cccc(C(=O)Nc2cc3c(cc2N2CCCC2)n(C)c(=O)n3C)c1 | inactive |
| CCn1c(=O)n(CC)c2cc(N3CCCC3)c(NC(=O)c3ccccc3)cc21 | inactive |
| CN=Cc1cc(-c2ccccc2)sc1O | inactive |
| COc1cc(/C=N/NC(=O)C(C)Nc2n[nH]c(=O)[nH]c2=O)ccc1O (stereo unspecified) | inactive |
| COc1ccc(CN2CCN(c3ccccn3)CC2)c(OC)c1C | inactive |

| SMILES | outcome |
| --- | --- |
| COc1ccccc1OCC#CCn1ccnc1 | inactive |
| COc1cc(C2C(=O)c3ccccc3C2=O)ccc1O | inactive |
| COc1cc(/C=N/N2C(=O)c3ccccc3C2=O)ccc1O | inactive |
| Oc1ccc(/C=N/NC(=S)NCCN2CCOCC2)c(O)c1 | inactive |
| Clc1ccc(CNc2ccc(N3CCN(Cc4ccccc4)CC3)cc2)cc1 | inactive |
| CC(=O)N1CCN(c2ccc(NCc3ccc(F)cc3)cc2)CC1 | inactive |
| CSCCOC(=O)C1=C(C)Nc2ccc(C)cc2S1 | inactive |
| COc1cc(/C=N/n2c(-c3cc(C)[nH]n3)n[nH]c2=S)cc(OC)c1O | inactive |
| COc1cc(OC)c2cc[nH]c2c1 | inactive |
| C[n+]1c(-c2ccccc2)cc2c(=Cc3ccc([N+](=O)[O-])cc3)c3ccccc3n21 | inactive |
| COc1cc(C=C2C(=O)c3ccccc3C2=O)cc(OC)c1OC | inactive |
| CCOC(=O)c1sc(=S)[nH]c1C | inactive |
| c1cc(CNc2ccc3c(c2)OCO3)ccn1 | inactive |
| COc1cccc(CN2CCN(Cc3cccc(Oc4ccccc4)c3)CC2)c1OC | inactive |
| CC1(C)CC(=O)C(C(C2=C(O)CC(C)(C)CC2=O)c2cccs2)C(=O)C1 (stereo unspecified) | inactive |
| COc1ccccc1NS(=O)(=O)c1cc(N)ccc1N1CCCC1 | inactive |
| Cc1sc2ncnc(N/N=C/c3ccc(O)cc3)c2c1C | inactive |
| COc1ccc(/C=N/Nc2ccccn2)cc1O | inactive |
| COc1cc(/C=C/C(=O)OCC(=O)Nc2ccc(S(=O)(=O)N3CCCC3)cc2)ccc1O | inactive |
| NC(=O)N/N=C/c1ccc(N2CCOCC2)s1 | inactive |
| CNC(=S)N/N=C/c1ccc(N2CCOCC2)s1 | inactive |
| COc1cc(/C=N/n2cnnc2)ccc1OC(=O)c1ccncc1 | inactive |
| CSc1nc(=S)c2[nH]c(=S)[nH]c2[nH]1 | inactive |
